# PubChem BioAssay (NCI)
# About 79,000 compounds went through this panel and 15% of them were active in at least one assay; those are over-represented in the sample as a whole. Values without a mark were called inactive. Calls of active or inactive are those of the source. Rule as the data show it: active = growth inhibition above about 70%; inactive = the rest.
# Experiments:
# [1] = NCI Yeast Anticancer Drug Screen. Data for the rad50 strain (AID 155);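 also: 0% = growth of vehicle-only cultures of the same strain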; conditions: S. cerevisiae rad50 strain growth inhibition, stronger effect = higher value
# In short: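 DNA repair mutant yeast, compound exposure, growth read-out; inhibition is taken relative to vehicle.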
# [2] = NCI Yeast Anticancer Drug Screen. Data for the mec2-1 strain (AID 157); conditions: S. cerevisiae mec2-1 strain, stronger effect = higher value
# In short: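 Growth inhibition is read against vehicle-treated controls after compound exposure of the mec2-1 yeast strain, which is defective in DNA damage repair or cell cycle control.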
# [3] = NCI Yeast Anticancer Drug Screen. Data for the sgs1 mgt1 strain (AID 161);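 also: 0% = growth of cultures given vehicle only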; conditions: S. cerevisiae sgs1 mgt1 strain, stronger effect = higher value
# In short: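 Percent growth inhibition was derived by comparing compound-exposed mutant yeast with vehicle-exposed cultures. The strain carries alterations in DNA damage repair.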
# [4] = NCI Yeast Anticancer Drug Screen. Data for the cln2 rad14 strain (AID 165);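 also: 0% = growth equal to vehicle treated cultures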; conditions: S. cerevisiae cln2 rad14 strain, stronger effect = higher value
# In short: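 Growth inhibition, relative to vehicle-treated controls, is the read-out. The test organism is a yeast strain with defined genetic alterations, cln2 rad14.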
# [5] = NCI Yeast Anticancer Drug Screen. Data for the bub3 strain (AID 167); conditions: S. cerevisiae bub3 mutant strain, stronger effect = higher value
# In short: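 In this screen, a yeast mutant lacking normal mitotic checkpoint function is challenged with compound. Relative growth versus vehicle gives the inhibition value.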
# [6] = NCI Yeast Anticancer Drug Screen. Data for the mlh1 rad18 strain (AID 175); conditions: S. cerevisiae mlh1 rad18 strain growth inhibition, stronger effect = higher value
# In short: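 Cells of a genetically altered yeast strain, deficient in DNA damage repair, were treated with compound. Their growth was then compared with that of vehicle-treated cultures to give inhibition.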
# [7] = at 5.0 µM (retest, dose inferred, filed as 0.5)
# [8] = at 50.0 µM (retest, dose inferred, filed as 5.0)
SMILES,"growth inhibition [1, 7]","growth inhibition [1, 8]",growth inhibition ([1]; at 50.0 µM),"growth inhibition [2, 7]","growth inhibition [2, 8]",growth inhibition ([2]; at 50.0 µM),"growth inhibition [3, 7]","growth inhibition [3, 8]",growth inhibition ([3]; at 50.0 µM),"growth inhibition [4, 7]","growth inhibition [4, 8]",growth inhibition ([4]; at 50.0 µM),"growth inhibition [5, 7]","growth inhibition [5, 8]",growth inhibition ([5]; at 50.0 µM),"growth inhibition [6, 7]","growth inhibition [6, 8]",growth inhibition ([6]; at 50.0 µM)
COc1ccc2c(c1)CN([C@@H](C)[C@H]1CC[C@H]3[C@@H]4CC[C@H]5C[C@@H](O)CC[C@]5(C)[C@H]4CC[C@]13C)CO2,90% (active),99% (active),99% (active),59%,99% (active),99.3% (active),97% (active),100% (active),99.2% (active),95% (active),99% (active),98.2% (active),91% (active),99% (active),98.7% (active),97% (active),99% (active),98.4% (active)
CN(C)CCC(=O)c1ccc2c(ccc3ccccc32)c1,5%,36%,69.7%,10%,83% (active),66.8%,8%,92% (active),90.5% (active),-3%,51%,-7.8%,6%,94% (active),84.7% (active),0%,90% (active),77.2% (active)
FC(F)(F)c1nc(Cl)nc2nc[nH]c12,3%,-9%,26.4%,-7%,-2%,6.1%,-3%,-10%,-31.4%,-3%,0%,17.4%,-1%,4%,-21.7%,0%,-8%,-4.75%
O=C1CCC(Cc2ccc(I)cc2)C(=O)N1 (configuration not stated),-5%,3%,-2.9%,1%,6%,-12.7%,-11%,68%,66.3%,-5%,7%,-63.8%,-6%,-5%,-54.2%,-6%,1%,-4.6%
Cc1cc(N)c2cc(OCCOc3ccc4nc(C)cc(N)c4c3)ccc2n1,68%,91% (active),97.5% (active),69%,94% (active),95.2% (active),77% (active),93% (active),92.5% (active),71% (active),92% (active),84.7% (active),79% (active),95% (active),93.7% (active),91% (active),94% (active),95.2% (active)
COc1ccc(C(=O)c2ccc([N+](=O)[O-])cc2)cc1,-1%,-19%,-4.55%,7%,-9%,-12.2%,3%,0%,-3.8%,-15%,-47%,53.4%,9%,-17%,17.5%,13%,0%,-21.6%
Cc1ccc(S)c(S)c1,65%,53%,63.4%,52%,34%,35.9%,44%,28%,39.3%,81% (active),93% (active),77.7% (active),92% (active),93% (active),64.6%,95% (active),93% (active),41.5%
O=C1CCC(O)N1CN1C(=O)CCC1O (configuration not stated),-4%,1%,36.1%,-4%,-17%,18.4%,9%,-3%,22.9%,-17%,10%,20.8%,18%,-4%,22.1%,-6%,-10%,46.5%
O=Nc1c(-c2c[nH]c3ccccc23)[nH]c2ccccc12,8%,60%,51.1%,7%,44%,24.2%,13%,56%,16%,-8%,33%,16.9%,13%,84% (active),69%,12%,53%,26.1%
O=S(=O)(CCNCCCCC1CCCCC1)SCCNCCCCC1CCCCC1,48%,99% (active),68.3%,3%,99% (active),49.1%,70% (active),99% (active),55.1%,10%,99% (active),56.5%,16%,99% (active),98.8% (active),38%,99% (active),47%
CCCCCCC1CCC(CCCCCCCC(=O)N2CCN(C)CC2)C(C/C=C/CCCCCCCC(=O)N2CCN(C)CC2)C1CCCCC (configuration not stated),3%,93% (active),98.8% (active),-1%,75% (active),99.3% (active),1%,70% (active),99.3% (active),-1%,84% (active),92.6% (active),4%,90% (active),98.7% (active),6%,95% (active),98.9% (active)
O=c1c2c3ccccc3[nH]c2c2cccc3c2n1CCC3,4%,92% (active),88.7% (active),5%,88% (active),90% (active),13%,89% (active),88.2% (active),-1%,69%,83.5% (active),11%,96% (active),89.3% (active),13%,94% (active),88.8% (active)
ICCCCSc1cc(-c2ccccc2)[o+]c2ccccc12,23%,92% (active),93% (active),10%,51%,72.2% (active),19%,75% (active),75.2% (active),1%,49%,24.3%,7%,85% (active),75.4% (active),11%,71% (active),88.8% (active)
CCCCc1c2c(nc3c1CCCC3O)/C(=C/c1ccccc1)CCC2 (configuration not stated),0%,42%,50.8%,0%,47%,53.9%,-2%,67%,49.9%,-3%,30%,59.9%,3%,89% (active),83.7% (active),1%,71% (active),80.3% (active)
CCN(CC)c1ccc(N=C2C=C(C(=O)Nc3cccc(Cl)c3)C(=O)c3ccccc32)c(C)c1,-1%,-12%,-17.9%,8%,32%,-7%,-30%,-23%,-9.25%,-4%,-7%,38.4%,0%,-12%,-4.35%,-34%,-43%,-27.2%
c1ccc(-c2cc(CN3CCOCC3)c(-c3ccccc3)o2)cc1,-1%,98% (active),52.8%,-6%,99% (active),51.9%,3%,99% (active),57.9%,-6%,99% (active),56.4%,1%,99% (active),55.8%,-2%,99% (active),54.1%
O=S(=O)(Nc1ccccn1)c1ccc(N=Cc2c3ccccc3nc3cc(Cl)ccc23)cc1,2%,27%,98.8% (active),5%,18%,85.8% (active),1%,1%,99.2% (active),4%,-17%,97.5% (active),9%,6%,57.6%,5%,6%,98.2% (active)
CC(=O)Nc1nc(Cl)c2ncn(C3CC(OC(=O)c4ccc(C)cc4)C(COC(=O)c4ccc(C)cc4)O3)c2n1 (configuration not stated),-3%,0%,53.1%,0%,6%,27.4%,57%,3%,60.1%,-2%,0%,63.4%,0%,-2%,33.2%,-20%,0%,48.6%
CC1=CC(=O)C(O)=C/C1=C\C=C\c1ccccc1,15%,98% (active),99.2% (active),23%,99% (active),99% (active),26%,99% (active),49.4%,6%,97% (active),98.8% (active),11%,98% (active),99% (active),50%,98% (active),99.2% (active)
